In the library only some 3.5% were active in any assay of this set; here they are far more common.
Pf apPOL block: Pf-apPOL DNA polymerase inhibition; AID 1794808; Recombinant Pf-apPOL, molecular beacon fluorescence, 1.5 h; inhibition, % at 10 µM; 210,000 tested, 0.25% active
mHTT-CaM PPI inh: mHTT-calmodulin interaction abrogation; 190,000 tested, 3.6% active; AID 1671202; P42858; inhibition, % at 15 µM; AlphaScreen His-mHTT/GST-CaM binding, luminescence;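 note: 0% = both proteins with DMSO and 100% = one protein alone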
* = called active by the depositor. Cut-off read from the data, not from the text of the source: active = inhibition above about 50%; inactive = the rest.

Results for O=C(CSc1nnc(-c2ccco2)c(-c2ccco2)n1)Nc1nccs1 ?
Pf apPOL block: 9; mHTT-CaM PPI inh: 70*

How did Cc1ccc(C2C3=C(Nc4ncnn42)c2ccccc2OC3c2cccc([N+](=O)[O-])c2)cc1 (stereo unspecified) do in these assays?
Pf apPOL block: 0; mHTT-CaM PPI inh: 50*

What do the screens show for `CCN(CC)CCCNC(=O)C1CCN(Cc2cn(C)c3ccc(Cl)cc23)CC1`?
Pf apPOL block: 0; mHTT-CaM PPI inh: 10

How did CC(=O)N1CCN(c2ccc([N+](=O)[O-])c(NCc3ccco3)c2)CC1 do in these assays?
Pf apPOL block: 2; mHTT-CaM PPI inh: 10

What do the screens show for `COc1ccccc1NC(=O)C1CCCN(c2cnn(C)c(=O)c2)C1` (stereo unspecified)?
Pf apPOL block: 0; mHTT-CaM PPI inh: 2

Results for CCOCC(=O)N1CCC(CCOc2ccccc2)CC1 ?
Pf apPOL block: -5; mHTT-CaM PPI inh: -3

Results for O=C(c1cc2ccccc2[nH]1)N1CCC2(CC1)NC(=O)N(Cc1ccc(F)cc1)C2=O ?
Pf apPOL block: -3; mHTT-CaM PPI inh: 70*

Results for CCSc1ccc(NC(=O)c2ccccc2SC)cc1 ?
Pf apPOL block: -7; mHTT-CaM PPI inh: 2

How did COC(=O)Oc1c(Cl)cc2oc(=O)sc2c1Br do in these assays?
Pf apPOL block: 2; mHTT-CaM PPI inh: 93*

Results for CN(C)C1=C(Nc2cccc(I)c2)C(=O)c2ccccc2C1=O ?
Pf apPOL block: -4; mHTT-CaM PPI inh: 92*

What do the screens show for `O=C(O)c1cc(Cl)c(Cl)cc1C(=O)Nc1cccnc1`?
Pf apPOL block: 55*; mHTT-CaM PPI inh: -5

What do the screens show for `c1ccc(C2=NN3C(C2)c2ccccc2OC3c2ccc3c(c2)OCO3)cc1` (stereo unspecified)?
Pf apPOL block: -1; mHTT-CaM PPI inh: 5

Results for O=C(CN1C(=O)C(c2ccc(F)cc2)=NC12CCCC2)Nc1ccc(F)c(Cl)c1 ?
Pf apPOL block: -5; mHTT-CaM PPI inh: 100*

What do the screens show for `CC(C)C1C(=O)N(Cc2cn(Cc3ccco3)nn2)CCS(=O)(=O)N1Cc1ccc(-c2ccc(F)nc2)cc1` (stereo unspecified)?
Pf apPOL block: -7; mHTT-CaM PPI inh: 60*

What do the screens show for `CCC(=O)Nc1nc(C)c(-c2csc(Nc3ccc(N(C)C)cc3)n2)s1`?
Pf apPOL block: 2; mHTT-CaM PPI inh: 93*

What do the screens show for `Cc1ccc(OCC(=O)Nc2ccc3oc(-c4ccncc4)nc3c2)c(C)c1`?
Pf apPOL block: -29; mHTT-CaM PPI inh: 2

Results for O=C(CN1C(=O)C(c2ccc(F)cc2)=NC12CCCCC2)Nc1ccc(F)c(Cl)c1 ?
Pf apPOL block: -6; mHTT-CaM PPI inh: 95*

What do the screens show for `O=C(Oc1cccc2cccnc12)c1c(F)cccc1F`?
Pf apPOL block: 3

What do the screens show for `Cc1ccc(O)c(C2=NCCNC(C(F)(F)C(F)F)=C2)c1`?
Pf apPOL block: 59*; mHTT-CaM PPI inh: 7

How did CCn1cc(/C=C2\C(=O)NC(=O)N(c3ccc(C)cc3)C2=O)c2ccccc21 do in these assays?
Pf apPOL block: 47; mHTT-CaM PPI inh: 53*

How did Cn1cc(C(=O)N2CCN(c3ccccn3)CC2)c2cccnc21 do in these assays?
Pf apPOL block: 0; mHTT-CaM PPI inh: -10

Results for Cc1cccc(OCC(=O)Nc2cccc(-c3nc4ncccc4o3)c2C)c1 ?
Pf apPOL block: 5; mHTT-CaM PPI inh: 0

Results for COCCC1CCN(C(=O)C(C)c2ccccc2)CC1 (stereo unspecified) ?
Pf apPOL block: 1; mHTT-CaM PPI inh: 1

How did O=C(Nc1nnc2ccccn12)c1ccccc1C(F)(F)F do in these assays?
Pf apPOL block: -8; mHTT-CaM PPI inh: 10

How did CCn1c(N2CCCC(C(=O)NCCCOC)C2)cc(=O)n(C)c1=O (stereo unspecified) do in these assays?
Pf apPOL block: 5; mHTT-CaM PPI inh: 2

What do the screens show for `Cc1ccc(C)c(NC(=O)CSc2nc(N)c(C#N)cc2C#N)c1`?
Pf apPOL block: 6; mHTT-CaM PPI inh: 41

What do the screens show for `O=C(NCc1cc(F)cc(F)c1)C1CCN(c2cncnc2N2CCCCC2)CC1`?
Pf apPOL block: 6; mHTT-CaM PPI inh: 7

What do the screens show for `COc1ccccc1Nc1ncc(-c2cccs2)s1`?
Pf apPOL block: 0; mHTT-CaM PPI inh: 25

How did COc1ccc(CNc2ccc(SC)cc2)cc1 do in these assays?
Pf apPOL block: 6; mHTT-CaM PPI inh: 43

How did O=C(C1CCCCC1)N1C[C@@H](n2cc(-c3ccc(F)cc3)nn2)[C@H](O)C[C@@H]1c1ccccc1 do in these assays?
Pf apPOL block: 0; mHTT-CaM PPI inh: -3

How did Cc1c(Cl)cccc1S(=O)(=O)N1CCN(c2nc3ccncc3n(C)c2=O)CC1 do in these assays?
Pf apPOL block: 0; mHTT-CaM PPI inh: 1

Results for O=C(Nc1ccccc1F)c1cc([N+](=O)[O-])nn1Cc1ccccc1 ?
Pf apPOL block: -1; mHTT-CaM PPI inh: 8

High-throughput results (PubChem)
